Results taken from PubChem BioAssay AID1030 (National Center for Advancing Translational Sciences (NCATS), 2008).
Screen size: about 220,000 compounds; about 16,000 (7.3%) were called active. Another 25% or so got no clear call; they are omitted. The call rests on the fitted dose curve; in most records, active means well fitted inhibition curve with a large enough effect (not every such curve was filed as active); inconclusive means small, poorly fitted or top-dose-only effect, or another doubt; inactive means no such curve, though single readings can be large or run the other way. The entries come from a sample that favours actives as a whole.

Target: Aldehyde dehydrogenase 1A1 (Homo sapiens) (UniProt P00352)
Test: qHTS Assay for Inhibitors of Aldehyde Dehydrogenase 1 (ALDH1A1);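 on activity, negative = inhibition: plate controls were no enzyme wells and a reference inhibitor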
Conditions: Purified ALDH1A1, NADH fluorescence, propionaldehyde substrate; series mostly up to 75.3 µM; activity, negative = inhibition: at the top concentration
Potency means the concentration at half of the fitted maximal effect.

Aldehyde dehydrogenase 1A1 (Homo sapiens), sequence (P00352 whole entry, looked up): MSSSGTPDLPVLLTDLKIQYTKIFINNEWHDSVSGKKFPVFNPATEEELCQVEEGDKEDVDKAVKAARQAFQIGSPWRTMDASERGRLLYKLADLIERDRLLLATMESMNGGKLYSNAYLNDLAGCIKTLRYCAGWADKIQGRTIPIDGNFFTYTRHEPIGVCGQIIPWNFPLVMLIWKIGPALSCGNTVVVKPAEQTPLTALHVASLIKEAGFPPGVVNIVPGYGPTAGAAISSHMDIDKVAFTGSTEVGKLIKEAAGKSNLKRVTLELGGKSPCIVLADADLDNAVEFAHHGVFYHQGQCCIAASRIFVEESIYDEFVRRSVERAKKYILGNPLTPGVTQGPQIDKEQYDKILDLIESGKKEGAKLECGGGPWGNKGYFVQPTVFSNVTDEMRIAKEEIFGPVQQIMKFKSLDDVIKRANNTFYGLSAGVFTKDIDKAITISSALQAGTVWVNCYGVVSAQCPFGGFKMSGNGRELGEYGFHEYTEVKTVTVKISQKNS

activity, negative = inhibition, inactive:
CC(C)(C)NC(=O)CN1CCC(NC(=O)C23CC4CC(CC(C4)C2)C3)CC1 -3.43%, CCn1nc(C)c(CN2CCN(Cc3ccc(OC)c(C)c3C)C(CCO)C2)c1C (configuration not stated) -0.693%, COc1ccc(CCNC(=O)COC(=O)/C=C/c2cccs2)cc1OC 4.49%, Cc1cc(C(=O)CC#N)c(C)n1-c1c(C)n(C)n(-c2ccccc2)c1=O 17.2%, Cc1cc(C)cc(OCC(=O)NNC(=O)CCN2C(=O)c3ccccc3C2=O)c1 -8.44%, Cc1cccc(OC(=O)c2sc3ncn(C)c(=O)c3c2C)c1 -9.06%, O=C(COC(=O)CCCNC(=O)c1ccc(Cl)cc1)Nc1cc(Cl)ccc1Cl 11.4%, CCC(C)[C@@H](C(=O)N1CCNCC1)n1cc(CCCCN)nn1 (some centres not stated) 2.27%, CCOC(=O)c1ccccc1NC(=O)CSc1nc2ccccc2c(=O)[nH]1 -3.53%, CCN(c1ccccc1)S(=O)(=O)c1ccc2[nH]c(=O)[nH]c2c1 -0.299%, Nc1ccc(Cl)c(S(=O)(=O)Nc2ccccc2Cl)c1 12.1%, COc1cc(CNc2ncn[nH]2)ccc1OCc1ccccc1C -2.52%, Cc1ccc2c(Cl)c(C(=O)Nc3nn[nH]n3)sc2c1 0.398%, CCOc1ccccc1N=C1NC(=O)CS1 -7.47%, COC(=O)c1ccc(CN2CCN(CCCc3ccccc3)C(CCO)C2)cc1 (configuration not stated) -0.394%, N#Cc1ccc(C(c2nnnn2CCc2ccccc2)N2CCCCCC2)cc1 (configuration not stated) -7.57%, COc1ccc(C(=O)Nc2ccc3nc(N4CCCCC4)cc(C)c3c2)cc1OC -13.5%, CCOc1ccc(NC(=O)CC2NCCNC2=O)cc1 (configuration not stated) 9.3%, Cc1cc([N+](=O)[O-])nn1Cc1ccc(F)cc1 -5.09%, COCCn1c(=S)[nH]c2cc(C(=O)NCCc3ccc(OC)c(OC)c3)ccc2c1=O -4.54%, O=S(=O)(Nc1ccccn1)c1cccc(S(=O)(=O)c2ccc(Cl)cc2)c1 -14.8%, COc1ccc2ccccc2c1CNc1nnnn1C -6.21%, Cc1cc(OC(=O)c2ccccc2Cl)ccc1N1C(=O)CCC1=O -0.192%, Fc1ccccc1Cc1ccc(Cl)nn1 -3.18%, CSCCC(NC(=O)C1CCC(C)CC1)C(=O)NCc1ccco1 (configuration not stated) 5.15%, Cc1cc(C)c(C(N)=O)c(Cl)n1 3.59%, Cc1ccc(S(=O)(=O)N2CCOCC2)cc1C(=O)OC1CCCCC1=O (configuration not stated) -0.864%, CCCC(=O)Nc1nnc(-c2ccccc2)o1 11.4%, Cc1cc2oc(=O)cc(-c3ccccc3)c2c(C)c1-c1ccc(OC(F)(F)F)cc1 -3.09%, COc1ccc(/C=C2\SC(=S)N(CC(=O)NNC(=O)c3ccncc3)C2=O)cc1 0.464%, Cc1cccc(NC(=S)NC23CN4CN(CN(C4)C2)C3)c1 4.51%, CCOC(=O)N1CCN(C(=O)Cn2cnc3ccccc3c2=O)CC1 -6.76%, CC(O)CNCCOc1cccc(Oc2ccccc2)c1 (configuration not stated) -2.23%, CCc1ccccc1NC(=O)CSc1nnc(-c2ccncc2)o1 -0.724%, c1csc(-c2nnc(COc3ccc4c(c3)OCO4)o2)c1 -8.68%, CC(=O)N1CC(C)c2scc(C)[n+]2-c2ccccc21 (configuration not stated) 15.2%, CCOC(=O)CN/C=C(\C#N)c1ccc(F)cc1 -3.19%, Cc1ccc(NC(=O)CN2CCC(C(N)=O)CC2)cc1[N+](=O)[O-] 10.7%, Cc1ccc(NC(=O)Nc2cccc(C(F)(F)F)c2)nc1 -7.02%, C#CC(C)(C)NC(=O)CSc1nc2c(c(=O)n(C)c(=O)n2C)n1CCCC 16.5%, O=C(c1ccc(Cl)cc1)N1N=C(c2ccccn2)CC1(O)C(F)(F)F (configuration not stated) 0.0342%, Cc1ccc(C(=O)N2CCN(S(=O)(=O)N3CCOCC3)CC2)cc1 4.89%, O=C(Cc1ccc(F)cc1)N1CCN=C1SCc1cccc([N+](=O)[O-])c1 -8.83%, Cc1ccc(-n2nc(C)c(/C=N/NC(=O)c3cccs3)c2Cl)cc1 2.29%, O=S(=O)(NC1CC1)c1ccc2c3c(cccc13)CC2 -5.31%, COc1ccc(C(=O)NC2CCN(C(=S)Nc3ccccc3)CC2)cc1 8.83%, CC(C)(C)n1cnnc1Sc1ccc([N+](=O)[O-])cn1 -1.38%, Cc1ccc(C(=O)NC(=S)Nc2ccccc2C)cc1 -1.81%, COc1ccc(/C(N)=N/OC(=O)CCCc2ccccc2)cc1 9.4%, Cc1ccc(C(=O)O)cc1N1C(=O)CCCC1=O 14%, Cn1nnnc1NCc1ccc(Cl)c(Cl)c1 1.56%, COc1ccc2nccc(C(=O)O)c2c1 9.43% [at 20.9 µM], CC(C)(C)c1ccc(/C=C2\SC(=O)N=C2N)cc1 8.52%

Potency, active:
COc1ccc(NC(=O)Cn2c(-c3ccc(OC)cc3)cn(-c3ccc(C)cc3)c2=O)cc1 15.8 µM, Cc1nn(-c2ccccc2)c2c1C(c1ccc(F)cc1)C(C#N)=C(N)O2 (configuration not stated) 3.55 µM, COc1ccc(C(CCN(Cc2ccc(OC)c(OC)c2)C(=O)CCl)c2ccccc2)cc1 (configuration not stated) 3.55 µM, O=C1CCCC(O)=C1N=Nc1ccc2ncsc2c1 25.1 µM, COc1ccc2c(c1)CCc1c(C(=O)N3CCCC3)noc1-2 10 µM, O=C(CN1CCSCC1)N/N=C/c1ccc(F)cc1F 31.6 µM, CCOc1ccc(CCNC(=O)C(CC)n2nc(C)n3c(cc4sccc43)c2=O)cc1OCC (configuration not stated) 31.6 µM, O=[N+]([O-])c1ccccc1SNc1ccccn1 20 µM, O=C(c1ccc(F)cc1)n1c(=S)nc2ccccn21 25.1 µM, CC1(C)CC(=O)C(N=Nc2ccc(S(=O)(=O)N3CCCCCC3)cc2)=C(O)C1 2.51 µM, COc1ccc([N+](=O)[O-])cc1C1NN=C(c2cccc3ccccc23)S1 (configuration not stated) 10 µM, COc1ccc(C)cc1-n1nnnc1SCc1nc2ccccc2c(=O)[nH]1 39.8 µM, Oc1ccccc1/C=N/n1c(-c2cccs2)n[nH]c1=S 15.8 µM, O=C(c1cccs1)C1C(c2ccc(Br)cc2)NC(=S)NC1(O)C(F)(F)F (configuration not stated) 3.16 µM
